# In the supplement of paper PMC10981050:
# Where “and” joins values, the source holds several entries; their conditions need not be identical. Equal values may be shown once. Where a name gives a salt, the structure may show the parent alone.
# Tests used:
# Test in all cases: cell viability relative to vehicle control; higher = less cytotoxic
# Details in all cases: 10 µM
# K562 = test system: K562
# In short: (§1)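 Mutant clones made by CRISPR editing and their isogenic wild-type counterparts, from four leukaemia lines, were exposed to a single 10 µM dose of each library compound for 48 h. The supernatant was then removed and CellTiter-Glo luminescence was read. Viability was reported as percent of the on-plate vehicle control.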
# MARIMO = test system: MARIMO
# In short: as §1
# MOLM14 = test system: MOLM14
# In short: as §1
# OCI-AML2 = test system: OCI-AML2
# In short: as §1
Compound,cell viability (K562; SRSF2 genotype: SRSF2 P95H/wt),cell viability (K562; SRSF2 genotype: SRSF2 wt/wt) [%],cell viability (MARIMO; SRSF2 genotype: SRSF2 P95H/wt) [%],cell viability (MARIMO; SRSF2 genotype: SRSF2 wt/wt) [%],cell viability (MOLM14; SRSF2 genotype: SRSF2 P95H/wt) [%],cell viability (MOLM14; SRSF2 genotype: SRSF2 wt/wt) [%],cell viability (OCI-AML2; SRSF2 genotype: P95H/wt) [%],cell viability (OCI-AML2; SRSF2 genotype: wt/wt) [%]
O=c1cc(N2CCOCC2)oc2c(-c3ccccc3)cccc12,76.7% and 86.9%,91.8,66.6,64.8,51.5,45.6,47.5,49.4
C=CC(=O)Nc1ccc2ncnc(Nc3ccc(OCc4cccc(F)c4)c(Cl)c3)c2c1,25.1% and 46.8%,60,28.4,44.3,12.6,7.61,1.91,20.6
CC1(C)CCC[C@](C)([C@H]2CC[C@]3(C)[C@@H]2[C@H](O)C[C@@H]2[C@@]4(C)CC[C@H](O)C(C)(C)[C@@H]4[C@@H](O)C[C@]23C)O1 [Panaxatriol],105% and 99.1%,97.5,103,105,98.6,103,102,109
Cc1nnc(SCC2=C(C(=O)O)N3C(=O)[C@@H](NC(=O)Cn4cc(Cl)c(=O)c(Cl)c4)[C@H]3SC2)s1 [Cefazedone],102% and 107%,108,106,111,106,106,121,102
O=P(O)(O)Oc1cccc2ccccc12 [1-Naphthyl phosphate potassium salt],104% and 95%,97.8,87.5,107,91.7,104,83.9,91.1
O=C1CC(=O)c2c(Cl)c(Cl)c(Cl)c(Cl)c21,92.3% and 95%,92.2,99.7,96.6,95.3,93.7,99.7,104
OCc1c[nH]c2ccccc12 [Indole-3-carbinol],102% and 107%,99.8,105,113,95.1,104,105,106
CN(C)C(=O)c1ccc(S(=O)(=O)c2ccc(NC(=O)C(C)(O)C(F)(F)F)c(Cl)c2)cc1 (stereo not given),75.7% and 74.8%,74.2,60.1,58,78.4,84.5,52.9,55.2
CC(=O)OCCc1ccc(O)c(O)c1 [Hydroxytyrosol Acetate],93.5% and 95.4%,104,85.5,98.6,95.7,103,108,110
CNC1CCCN(c2c(F)cc3c(=O)c(C(=O)O)cn(C4CC4)c3c2OC)C1 (stereo not given) [Balofloxacin],104% and 108%,105,107,105,107,109,106,94.3
CN1CCN(C2CCN(C(=O)Nc3cc(Oc4ccc(NC(=O)C5(C(=O)Nc6ccc(F)cc6)CC5)c(F)c4)ccn3)CC2)CC1 [Golvatinib (E7050)],5.46% and 7.13%,10.1,61.6,58.9,4.27,8.67,7.56,18.6
CC(C)CC(=O)Nc1n[nH]c2c1CN(C(=O)C1CCN(C)CC1)C2(C)C,37.5% and 39.7%,38.4,15.8,6.67,2.48,1.14,8.45,17.8
O[C@H]1[C@H]2c3cc4c(cc3CN3CCC(=C[C@@H]1O)[C@H]23)OCO4 [Lycorine hydrochloride],18.7% and 26.8%,28.4,22.9,21,20.3,7.64,0.76,2.07
O=C(O)CNC(=O)c1nc(Cl)c2ccccc2c1O,84.7% and 85.9%,81.2,80.5,91.2,80.2,89.1,95.8,89.8
COc1cc2c(cc1OC)CN(CCc1ccc(NC(=O)c3cc(OC)c(OC)cc3NC(=O)c3cnc4ccccc4c3)cc1)CC2 [Tariquidar],94.6% and 105%,96.9,95.3,105,93.5,95.7,96.4,100
CCc1ccc(CCOc2ccc(CC3SC(=O)NC3=O)cc2)nc1 (stereo not given) [Pioglitazone hydrochloride (Actos)],100% and 97%,93.4,104,102,96.4,100,95.7,93.5
COC1(c2sc3c(N4CCOCC4)nc(-c4cnc(N)nc4)nc3c2C)COC1,40.8% and 45.4%,40.3,47.9,38,26.3,24.1,4.68,16.4
Cc1cccc(-c2[nH]ncc2-c2ccc3ncccc3n2)n1,97.9% and 108%,107,107,114,94.6,105,78.9,83.5
COc1cc2c(Oc3ccc(NC(=O)C4(C(=O)Nc5ccc(F)cc5)CC4)cc3F)ccnc2cc1OCCCN1CCOCC1,0.8% and 0.64%,0.55,17.8,12.1,0.21,0.34,0.22,1.03
COC(=O)c1cc(OC)c(O)c(OC)c1 [Methyl syringate],101% and 87.8%,91.2,94,102,89.2,92.3,96.8,101

Compound,cell viability (K562; SRSF2 genotype: SRSF2 P95H/wt),cell viability (K562; SRSF2 genotype: SRSF2 wt/wt) [%],cell viability (MARIMO; SRSF2 genotype: SRSF2 P95H/wt) [%],cell viability (MARIMO; SRSF2 genotype: SRSF2 wt/wt) [%],cell viability (MOLM14; SRSF2 genotype: SRSF2 P95H/wt) [%],cell viability (MOLM14; SRSF2 genotype: SRSF2 wt/wt) [%],cell viability (OCI-AML2; SRSF2 genotype: P95H/wt) [%],cell viability (OCI-AML2; SRSF2 genotype: wt/wt) [%]
C=C(Cc1ccccc1Cl)C(=O)OCC,95.9% and 107%,91.8,107,100,96.2,98.2,106,101
Nc1ncn([C@H]2C[C@H](O)[C@@H](CO)O2)c(=O)n1 [Decitabine],77.9% and 88.9%,80.9,69.5,73.8,47.4,39.7,54.4,58.2
C[S+](CC[C@H](N)C(=O)[O-])C[C@H]1O[C@@H](n2cnc3c(N)ncnc32)[C@H](O)[C@@H]1O (stereo not given in full) [Ademetionine],108% and 105%,119,104,108,109,111,129,133
O=c1cc(-c2ccc(O)c(O)c2)oc2c([C@@H]3O[C@H](CO)[C@@H](O)[C@H](O)[C@H]3O)c(O)cc(O)c12 [Orientin],104% and 101%,101,100,97.3,103,103,98.8,100
CCCCCCC1CCC(=O)O1 (stereo not given),96.5% and 97.2%,97.8,97.3,101,103,102,96.3,106
CC(=O)Oc1ccccc1C(=O)O [Aspirin (Acetylsalicylic acid)],102% and 101%,94,96.4,95.9,95.7,102,100,96.7
CN(C)CC(=O)Nc1ccc2[nH]c(=O)c3ccccc3c2c1,97.7% and 93.8%,94.9,100,94.6,89.1,96,91.6,98.4
CC(=O)c1ccccc1O [2'-Hydroxyacetophenone],101% and 100%,99.4,99.1,96.6,105,101,102,105
CC(C)=CCC/C(C)=C/Cc1c(O)c(CC=C(C)C)c2c(c1O)C(=O)C1=C[C@@H]3C[C@H]4C(C)(C)O[C@@](C/C=C(/C)C(=O)O)(C3=O)[C@@]14O2 [Gambogenic acid],1.97% and 1.06%,1.12,0.46,0.68,0.23,0.27,0.27,0.82
O=C(Nc1c[nH]nc1-c1nc2ccc(CN3CCOCC3)cc2[nH]1)NC1CC1,26.9% and 28.6%,15.8,6.33,2.59,1.54,0.83,2.98,15.3
CC(C)(C)C(O)C(=Cc1ccc(Cl)cc1)n1cncn1 (stereo not given) [Uniconazole],95.8% and 99.3%,96.5,92.2,101,93.9,105,93.8,91.2
CCn1cc(C(=O)O)c(=O)c2ccc(C)nc21 [Nalidixic acid (NegGram)],96.8% and 104%,106,107,101,105,109,104,91.1
CC(=O)NS(=O)(=O)c1ccc(N)cc1 [Sulfacetamide],98.7% and 98.1%,111,90.8,96.3,103,103,98.4,106
CN(C[C@@H]1COCCO1)S(=O)(=O)Nc1ccc2ccc3ncc(-c4cnn(C)c4)cc3c(=O)c2c1,77.6% and 96.8%,82.6,74.1,72.6,20.4,16.7,41.6,47.3
"Cc1cc(C(=O)Nc2nc3cccc(Cl)c3n2[C@@H]2CCCCN(C(=O)/C=C/CN(C)C)C2)ccn1 [Nazartinib (EGF816, NVS-816)]",74.5% and 75.6%,69.3,27.6,35.6,53,48.9,44.4,56.7
O=c1cc[nH]c(=S)[nH]1 [2-Thiouracil],101% and 103%,100,98.6,109,106,106,107,104
CCCCOc1ccc(C(=O)Nc2ccc(F)cc2F)cc1,91% and 91.9%,91.8,75.4,88.6,100,110,85.7,92.8
CNc1ncc2cc(-c3cc(NC(=O)NCCC(C)(C)C)c(F)cc3C)c(C)nc2n1,14.9% and 29.3%,22,36.9,34.9,27.2,23.9,31.7,34.6
C[Si](C)(C)CCOCn1ccc2c(-c3cn[nH]c3)ncnc21,98.4% and 99.6%,109,98.6,106,95.9,106,100,99
COc1ccc2ccc(=O)oc2c1CC=C(C)C [Osthole (Osthol)],97.5% and 91.7%,90.1,94.2,93.2,88.7,94.3,93.2,95.5
